The results in this text go back to PubChem BioAssay AID686978 (National Center for Advancing Translational Sciences (NCATS), 2013).

Several values for one entry are separate records, joined by “and”; a condition that tells them apart may be missing. Equal entries are not always repeated. About 64,000 (15%) of roughly 420,000 compounds were called active. About 27% were inconclusive and are not listed. Calls follow the shape of the dose curve; as a rule, active = well fitted inhibition curve with a large enough effect; inconclusive = small, poorly fitted or top-dose-only effect; inactive = flat fitted curve, though single readings scatter. These entries were drawn from the full list. Entries that show only a call come without a potency. More than one record can exist for a structure, and the calls need not agree.
Potency is read from the fitted curve at half-maximal effect.

The test is described as follows: qHTS for Inhibitors of human tyrosyl-DNA phosphodiesterase 1 (TDP1): qHTS in cells in absence of CPT. Also: nearly all actives have a fitted effect of over 55% in size. As to conditions: DT40 Tdp1-/- hTDP1 cells, no CPT, ATP luminescence, 48 h; activity change, negative = growth inhibition: at 46.2 µM (top of the series). In short, it runs like this:
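No-CPT arm: Tdp1-/-;hTDP1 DT40 cells (400/well) plus compounds, incubated ≥48 hr at 37 °C. Readout CellTiter-Glo luminescence.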
A general note: qHTS replaces the single test concentration by a dilution series.
On to `CC(=O)c1ccc(-c2nnc(CCC(=O)N(C)Cc3cnc4ccccn34)o2)s1`, for which the Potency result was “inactive”.

On to `COc1ccc(NC(=O)COC(=O)C2COc3ccccc3O2)cc1` (configuration not stated), for which the Potency entry was “inactive”.

With `CN1C(=O)CC(c2ccccc2)C1=O` (configuration not stated), the Potency entry was “inactive”.

With `COc1ccc2[nH]c3c(C)c4cc[n+](C)cc4c(C)c3c2c1`, the Potency was 0.259 µM (active).

For the molecule `O=C1c2oc3ccccc3c(=O)c2C(c2cccc(O)c2)N1c1ccccn1` (configuration not stated), the Potency was 20.6 µM (active).

Take `Clc1ccc(-c2cc(C3CCNCC3)[nH]n2)c(Cl)c1`: the Potency was 20.6 µM (active).

As to `O=C(C[C@H]1C(=O)N(c2ccc(F)c(F)c2)C[C@@H]1Cc1ccccc1)Nc1ccccc1`, the Potency entry is “inactive and 15.8 µM (active)”.

As to `Cc1cc2cc(CNC(=O)c3ccc(S(=O)(=O)N4CCOCC4)cc3)ccc2[nH]1`, the Potency entry is “inactive”.

Take `CCC(C)N(C(=O)COC(=O)c1nc(Cl)ccc1Cl)C1CCS(=O)(=O)C1` (configuration not stated): the Potency result was “inactive”.

Take `CC1CCCCN1C(=S)NCc1ccccc1` (configuration not stated): the Potency result was “inactive”.

Consider `COc1cc2c(cc1OC)C(=O)NCC(C)(C)O2`, for which the Potency result is “inactive”.

With `Cc1oc(C(N)=O)cc1COc1ccc(C(N)=O)cc1`, the Potency entry is “inactive”.

For `CCOc1cccc(-n2nnnc2-c2ccc(OC)cc2)c1`, the Potency is 2.91 µM (active).

Regarding `COC(=O)CNc1nc(Cl)nc(N2CCC(C)CC2)n1`, the Potency result was “inactive”.

With `CO[C@]1(NC(=O)CSC(F)F)C(=O)N2C(C(=O)O)=C(CSc3nnnn3CCO)CO[C@H]21`, the Potency entry was “inactive”.

In the case of `CSc1sc(C(=O)NC(=O)NCc2cccnc2)c(C)c1-c1ccon1`, the Potency result was “inactive”.

As to `Cc1ccc(NC(=O)Cn2cnc3c(OCc4ccccc4)ncnc32)cc1C`, the Potency entry was “inactive”.

As for `Cc1cc(F)ccc1NC(=O)C(C)n1c2ccccc2c2nc(=O)cc(C)n21` (configuration not stated), the Potency result was “inactive”.

With `CCc1cc(=O)oc2cc(C)cc(OCC(=O)N3CCC[C@@H]3C(=O)O)c12`, the Potency result was “inactive”.

In the case of `Cc1ccccc1S(=O)(=O)N1[C@@H](c2cccc(Cl)c2)C(C(=O)O)=CC[C@H]1c1ccc(Cl)cc1`, the Potency entry was “inactive”.

`O=C(c1cc2ccccc2o1)N1CCN(Cc2ccccc2)CC1`: the Potency result was “inactive”.

In the case of `O=C(Nc1cccc(C(F)(F)F)c1)c1ccc(N2CCNCC2)c([N+](=O)[O-])c1`, the Potency was 18.4 µM (active).

As for `COc1cc(C(c2c(NC(=O)c3ccco3)sc(C)c2C)N2CCOCC2)cc(OC)c1OC` (configuration not stated), the Potency was 29.1 µM (active).

Regarding `CCC(C)NCC(=O)Nc1ccc([N+](=O)[O-])cc1C(=O)Nc1ccccc1F` (configuration not stated), the Potency entry is “inactive”.

Regarding `Cc1ccc(-c2nc(CSCC(=O)NC3CCN(Cc4ccccc4)CC3)c(C)o2)cc1`, the Potency was 16.4 µM (active).

Take `CC(C)C(=O)N1CCN(CCN=CC2=C(O)CC(c3ccco3)CC2=O)CC1` (configuration not stated): the Potency result was “inactive”.

`CC(C)NC(=O)N1CC[C@@]2(CCCN(C(=O)c3cccn3C)C2)C1`: the Potency entry is “inactive”.

Turning to `Cn1nccc1NS(=O)(=O)c1ccc(F)cc1`, the Potency entry was “inactive”.

Regarding `CC1(C(=O)NS(=O)(=O)c2ccccc2)CCN1C(=O)c1ccccc1` (configuration not stated), the Potency result was “inactive”.

For `O=C(CCS(=O)(=O)Cc1ccccc1F)NCCCN1CCCCC1`, the Potency entry was “inactive”.

With `CC(=O)Nc1nc2ccccc2n1Cc1ccc(C)cc1`, the Potency is 13 µM (active).

Turning to `O=C(O)C1CCN(c2ncnc3ccc(-c4ccccc4C(F)(F)F)cc23)CC1`, the Potency result was “inactive”.

Regarding `CN(C)CCOC(=O)C(c1ccccc1)C1(O)CCCC1` (configuration not stated), the Potency result was “inactive”.

In the case of `CCn1c(=O)cc(O)c2ccccc21`, the Potency result was “inactive”.

`CC1=C(C(=O)N(C)C)CC(CC(=O)NCCc2ccccn2)C(=O)N1CCC1=CCCCC1` (configuration not stated): the Potency result is “inactive”.

As for `CC(C)C(c1nnnn1C1CCCC1)N1CCN(c2ccccc2F)CC1` (configuration not stated), the Potency is 18.4 µM (active).

Regarding `CC(=O)NC(CC(=O)O)c1ccc(F)cc1` (configuration not stated), the Potency entry was “inactive”.

Turning to `COc1ccc2c(CC(=O)OCC(=O)Nc3ccccc3[N+](=O)[O-])coc2c1`, the Potency result was “inactive”.

Consider `C=CCOC(=O)C1=C(C)NC(C)=C(C(=O)OCC=C)C1c1cccs1`, for which the Potency is 18.4 µM (active).

For the molecule `Nc1nc(SCC(=O)Nc2ccc(Cl)c([N+](=O)[O-])c2)n[nH]1`, the Potency result is “inactive”.

As to `COc1ccc(C(=O)N(C)Cc2ccc(OC)c(OC)c2OC)cc1S(=O)(=O)N1CCOCC1`, the Potency result is “inactive”.

With `Cc1ccc(/C=N/NC(=O)COc2ccccc2-c2ccccc2)cc1`, the Potency was 0.184 µM (active).

For the molecule `CC(C)CC(CCc1ccccc1)OS(N)(=O)=O` (configuration not stated), the Potency result was “inactive”.

For the molecule `O=C(Oc1cc(OC(=O)c2ccccc2)c2c(c1)OC(c1ccc(OC(=O)c3ccccc3)c(OC(=O)c3ccccc3)c1)[C@@H](OC(=O)c1ccccc1)C2)c1ccccc1` (some centres not stated), the Potency result is “inactive”.

Regarding `C#CCOCCOCCOCCNc1nc(N2CCN(C(=O)Cn3cc(CCO)nn3)CC2)nc(N2CCN(C(=O)[C@H](CCCCN)n3cc(CCCC)nn3)CC2)n1`, the Potency entry was “inactive”.

In the case of `Cc1c(CN2CCCC(C(=O)c3cccc(Cl)c3)C2)c(=O)n(-c2ccccc2)n1C` (configuration not stated), the Potency entry is “inactive”.

Take `C#CCOCCOCCOCCNc1nc(N2CCN(C(=O)C([C@@H](C)CC)n3cc(C(N)COC(=O)C(F)(F)F)nn3)CC2)nc(N2CCN(C(=O)[C@H](Cc3ccc(O)cc3)n3cc(C(N)[C@H](C)CC)nn3)CC2)n1` (some centres not stated): the Potency entry was “inactive”.

Turning to `CC(=O)Nc1ccc(SCC(=O)NC(=O)c2ccc(Cl)cc2)cc1`, the Potency entry was “inactive”.

Take `Cc1nc(NNC(=O)c2ccccc2)cc(-c2ccccc2)n1`: the Potency result is “inactive”.

In the case of `COC(=O)[C@@H]1C[C@H]2CC[C@H](O)C[C@H]2N1Cc1ccc(N2CCN(C)CC2)cc1`, the Potency entry is “inactive”.

With `CC(=O)N1CCC2(CCCN(c3ncccn3)C2)CC1`, the Potency result is “inactive”.

As for `O=C(COC(=O)c1ccncc1)Nc1ccc2c(c1)OCO2`, the Potency entry was “inactive”.

As for `Cc1ccc(/C=C/C(=O)OCC(=O)Nc2cccnc2Cl)cc1`, the Potency entry was “inactive”.

On to `COc1ccc(S(=O)(=O)N2CCOC2CNC(=O)C(=O)NCc2ccncc2)cc1C` (configuration not stated), for which the Potency entry is “inactive”.

For the molecule `CSc1nnc2c(n1)OC(c1ccsc1)N(C(C)=O)c1ccccc1-2` (configuration not stated), the Potency entry is “inactive”.

With `CN(C)c1nc(N)nc(CSc2ccccn2)n1`, the Potency result is “inactive”.

For the molecule `CCOc1ccc(NC(=O)c2ccc(NC(=O)CN3C(=O)C(=O)N(CC(C)C)C3=O)cc2)cc1`, the Potency entry was “inactive”.

As to `OCC(O)C1OCOC(C(O)CO)C1O` (configuration not stated), the Potency result was “inactive”.

Take `O=C(Nc1ccccc1N1CCOCC1)c1csc2c1CCCC2`: the Potency result was “inactive”.

In the case of `C/C(=N\NC(=O)c1ccoc1C)c1ccccc1O`, the Potency is 11.6 µM (active).

Take `C/C(=C(\C#N)C(=O)NCCCN1CCOCC1)N(C)C`: the Potency entry was “inactive”.

Regarding `CC(=O)Nc1ccc(-c2ccnc3c2CC(C(=O)NC(C)C)O3)cc1` (configuration not stated), the Potency result was “inactive”.
